# Where a name gives a salt, the structure may show the parent alone. ± gives the uncertainty stated by the source.
# Test system: U87
# Experiment: cell viability relative to vehicle control; higher = less growth inhibition (less active)
# Settings: 10 µM; 72 h
# 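Further: viable cell number estimated from Alamar Blue fluorescence read at 560/90, part of a single-dose primary screen of an FDA-approved drug library.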
row,Compound,cell viability [%]
1,CC(=O)CCCCn1cnc2c1c(=O)n(C)c(=O)n2C,105 ± 1.2
2,CCCCCCCCCCC[C@@H](C[C@@H]1OC(=O)[C@H]1CCCCCC)OC(=O)[C@H](CC(C)C)NC=O,103 ± 3.9
3,CC(C)(C)NC(=O)[C@@H]1CN(Cc2cccnc2)CCN1C[C@@H](O)C[C@@H](Cc1ccccc1)C(=O)N[C@H]1c2ccccc2C[C@H]1O,105.6 ± 0.74
4,O=C(O[C@@H]1C[C@@H]2C[C@H]3C[C@H](C1)N2CC3=O)c1c[nH]c2ccccc12,105.8 ± 0.72
5,CCN1CCC[C@H]1CNC(=O)c1cc(S(N)(=O)=O)ccc1OC,102 ± 3.2
6,CCCCCNC(=N)N/N=C/c1c[nH]c2ccc(OC)cc12,108 ± 1.2
7,"O=C1N[C@H](C(=O)O)CS1 [4-Thiazolidinecarboxylic acid, 2-oxo-, (R)- [CAS]]",101.1 ± 0.43
8,O=C(NCCO[N+](=O)[O-])c1cccnc1 [Nicorandil],101 ± 2.2
9,COc1cc(OC)c(C(=O)CCCN2CCCC2)c(OC)c1 [Buflomedil HCl],105 ± 2.7
10,OCc1cc(C(O)CNCCCCCCOCCCCc2ccccc2)ccc1O (stereo not given) [Salmeterol],106 ± 1.1
11,CC(C)c1ccc2oc3nc(N)c(C(=O)O)cc3c(=O)c2c1,107 ± 1.8
12,CCCCC[C@H](O)/C=C/[C@H]1[C@H](O)CC(=O)[C@@H]1CCCCCCC(=O)O [Prostaglandin E1],105.7 ± 0.69
13,CN(CCCN1c2ccccc2CCc2ccccc21)CC(=O)c1ccc(Cl)cc1,107 ± 2.2
14,O=C(O)CCc1nc(-c2ccccc2)c(-c2ccccc2)o1,129 ± 2.2
15,COC(=O)CCc1ccc(OCC(O)CNC(C)C)cc1 (stereo not given),128 ± 3
16,CCCc1nc(C(C)(C)O)c(C(=O)OCc2oc(=O)oc2C)n1Cc1ccc(-c2ccccc2-c2nnn[nH]2)cc1,102 ± 1.9
17,CCC1=C(C)CN(C(=O)NCCc2ccc(S(=O)(=O)NC(=O)N[C@H]3CC[C@H](C)CC3)cc2)C1=O,105 ± 2.2
18,CC[C@H]1OC(=O)[C@H](C)C(=O)[C@H](C)[C@@H](O[C@@H]2O[C@H](C)C[C@H](N(C)C)[C@H]2O)[C@](C)(OC)C[C@@H](C)C(=O)[C@H](C)[C@H]2N(CCCCn3cnc(-c4cccnc4)c3)C(=O)O[C@]12C,103.4 ± 0.35
19,N[C@@H](C(=O)N[C@@H]1C(=O)N2C(C(=O)O)=C(Cl)CS[C@H]12)c1ccccc1,104 ± 1.2
20,O=C1CCc2ccc(OCCCCN3CCN(c4cccc(Cl)c4Cl)CC3)cc2N1,102 ± 1.1

row,Compound,cell viability [%]
1,CCOC(=O)O[C@]1(C(=O)OCCl)CC[C@H]2[C@@H]3CCC4=CC(=O)C=C[C@]4(C)[C@H]3[C@@H](O)C[C@@]21C,104 ± 1.4
2,COC(=O)C1=C(C)NC(C)=C(C(=O)OC)C1c1ccccc1[N+](=O)[O-],105 ± 1.4
3,CC(=O)OCC(CCn1cnc2cnc(N)nc21)COC(C)=O,104.2 ± 0.4
4,"Nc1ccn([C@@H]2O[C@H](CO)[C@@H](O)[C@@H]2O)c(=O)n1 [2(1H)-Pyrimidinone, 4-amino-1-D-arabinofuranosyl- [CAS]]",47.5 ± 2.9
5,COc1ccc(CC(C)NCC(O)c2ccc(O)c(NC=O)c2)cc1 (stereo not given),98.7 ± 1.3
6,CC(=O)CCCCn1c(=O)c2c(ncn2C)n(C)c1=O [Pentoxifylline],101.9 ± 0.75
7,CC(C)C[C@H](NC(=O)[C@@H](O)[C@H](N)Cc1ccccc1)C(=O)O,97.13 ± 0.56
8,NC1CCN(c2nc3c(cc2F)c(=O)c(C(=O)O)cn3-c2ccc(F)cc2F)C1 (stereo not given),98.01 ± 0.56
9,CN(C)CCC=C1c2ccccc2COc2ccccc21 [Doxepin],101.6 ± 0.79
10,O=c1c(-c2ccccc2)c1-c1ccccc1 [diphenylcyclopropenone],77.4 ± 6.9
11,O=C(O)c1cc(/N=N/c2ccc(S(=O)(=O)Nc3ccccn3)cc2)ccc1O,102 ± 1.6
12,NC1CCN(c2cccc(Cl)n2)CC1,97.7 ± 4
13,COCCCOc1ccnc(C[S+]([O-])c2nc3ccccc3[nH]2)c1C (stereo not given),108.6 ± 0.87
14,N#Cc1ccc(C(c2ccc(C#N)cc2)n2cncn2)cc1,103 ± 1.3
15,CCN1CCCC1CNC(=O)c1cc(S(=O)(=O)CC)c(N)cc1OC (stereo not given) [Amisulpride],101.2 ± 0.96
16,C[C@]12CCC(=O)C=C1CC[C@@H]1[C@@H]2C(=O)C[C@@]2(C)[C@H]1CC[C@]2(O)C(=O)CO,102 ± 2.8
17,Cc1nc2n(c(=O)c1CCN1CCC(c3noc4cc(F)ccc34)CC1)CCCC2,108 ± 1.7
18,O=c1ncc(F)c[nH]1 [5-fluoro-2-pyrimidone],106.8 ± 0.67
19,CN1C(C(=O)Nc2ccccn2)=C(O)c2ccccc2S1(=O)=O [Piroxicam],103 ± 3.7
20,CN1CCN(C2=Nc3ccccc3Oc3ccc(Cl)cc32)CC1 [Loxapine],102 ± 1.6

# Reference: the supplement of paper PMC3898565
